Experimental findings from PubChem BioAssay are described below.

The structures appear in SMILES notation. Activity calls are given as the source filed them.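 How the source made its calls, unless noted: active means visual image review flags a hit and inhibition of aggregation exceeds 20%; inconclusive means visual hit but inhibition at or below 20%; inactive means no hit on visual image review.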

The nature of assay [1]: inhibitors of TNFa-induced NFkB p65 translocation, primary screen, imaging, HUVEC, MLSMR starter and 10KST1 sets (AID 438;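 active means inhibition above 20% together with a positive visual image hit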;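 further: compound added about 3h40 before a 20 min TNFalpha stimulation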;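 on inhibition: signal is the nuclear over cytoplasmic p65 intensity ratio per well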). Conditions: HUVEC TNFa-induced p65 nuclear translocation; cell count: measured here: nuclei count (cytotoxicity indicator), at 2.08 µM; inhibition: at 2 µM, stronger effect = higher value, 0% TNFa-plus-vehicle, 100% no-TNFa wells.
A short description of assay [2]: inhibitors of mutant huntingtin aggregation, primary screen, imaging, exon1htt(103Q)mCFP cells, high-content imaging (AID 483).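 Further: compound exposure lasted 3 days before fixation.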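 On nuclei count: percent of the per-plate median nuclei count of sample wells.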 The settings on record: exon1htt(103Q)mCFP cell line, aggregate imaging, at 2 µM; inhibition of aggregation: stronger effect = higher value; nuclei count: measured here: cell count, toxicity.
Assay [3] is described as follows: inhibitors of E-selectin induction by TNFa, primary screen, imaging, HUVEC, immunofluorescence, MLSMR starter and 10KST1 sets (AID 487;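 active means visually confirmed hit in the image check and inhibition above 20%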;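 on inhibition: signal is fraction of cell area covered by stained E-selectin grains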;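 on nuclei count: 100% = median nuclei count of all wells on the same plate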). Conditions: HUVEC TNFalpha-induced E-selectin immunofluorescence imaging, at 2 µM; inhibition: stronger effect = higher value; nuclei count: measured here: cell number, toxicity.
Assay [4] concerns the target Voltage-gated potassium channel subunit beta-2 (Rattus norvegicus) (UniProt P62483). Put plainly: KvBeta enzyme negative modulators, primary screen, biochemical, NADPH fluorescence (AID 622;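 active means fluorescence slope higher than the sample average by over 3 SD, cut at about -0.22 in these data, passing the limit was not always enough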;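 further: slope of raw intensity against log time taken from 70 to 1610 s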). The settings on record: recombinant KvBeta, 4-cyanobenzaldehyde reduction, at 10 µM, stronger effect = higher value.
For assay [5] the target is unchanged. The assay is described as follows: KvBeta positive modulators, primary screen, biochemical, NADPH fluorescence (AID 623;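 active means NADPH fluorescence slope more negative than the mean of all samples by about 3 SD, 99.7% confidence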;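 further: fluorescence intensity change per second fitted from 20 to 320 s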). The settings on record: Recombinant KvBeta, NADPH fluorescence decrease slope, 10 min; at 10 µM; stronger effect = lower value.
The target in assay [6] is Alpha-2C adrenergic receptor (Homo sapiens) (UniProt P18825). The assay is described as follows: modulators of alpha2C/GIRK thallium flux, primary screen, cell-based, HEK293 alpha2C/GIRK1/2 (AID 624;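 active means fluorescence slope after compound addition differing from the mean of all screened samples at 99.7% confidence, in either direction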;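 further: slope of fluorescence ratio to pre-addition baseline per second over 15 to 24 s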). Conditions: thallium flux BTC fluorescence, at 10 µM, actives lie on both sides.
Alpha-2C adrenergic receptor (Homo sapiens), sequence (P18825 whole entry, looked up): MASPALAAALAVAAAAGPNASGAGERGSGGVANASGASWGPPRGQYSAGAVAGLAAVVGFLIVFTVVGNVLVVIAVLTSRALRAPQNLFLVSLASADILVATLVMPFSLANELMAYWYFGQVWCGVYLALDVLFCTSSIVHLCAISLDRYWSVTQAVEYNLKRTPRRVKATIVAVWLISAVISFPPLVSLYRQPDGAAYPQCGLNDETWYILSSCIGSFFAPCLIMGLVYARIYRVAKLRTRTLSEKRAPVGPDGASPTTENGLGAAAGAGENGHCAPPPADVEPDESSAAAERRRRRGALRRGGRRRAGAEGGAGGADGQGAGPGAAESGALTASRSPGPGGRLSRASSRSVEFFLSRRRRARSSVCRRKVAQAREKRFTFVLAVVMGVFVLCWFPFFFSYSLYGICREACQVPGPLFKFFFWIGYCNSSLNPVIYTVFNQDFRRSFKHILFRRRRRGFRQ
Assay [7] in a line: inhibitors of Sendai virus-induced IRF3 signaling, primary screen, TLR/RLR signaling modifier project, cell-based, Sendai virus stimulus, luciferase, 10K MLSCN set (AID 602276;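 active means inhibition at or above 50% at 10 µM; inactive means inhibition below 50%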;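 further: firefly luciferase from ISG56 promoter only with Renilla not read in this screen; 0% = Sendai virus plus DMSO and 100% = medium plus DMSO without virus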). Conditions: HEK293 RL24 IRF3 luciferase reporter, at 10 µM, stronger effect = higher value.
Assay [8] is described as follows: inhibitors of poly I:C-induced TLR3 signaling, primary screen, cell-based, poly I:C stimulus, luciferase, 10K MLSCN set (AID 602277;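 active means inhibition of the reporter signal at or above 50%; inactive means inhibition below 50%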). The settings on record: HEK293-TLR3 RL24 IRF3 luciferase reporter, at 10 µM, stronger effect = higher value.

Voltage-gated potassium channel subunit beta-2 (Rattus norvegicus), sequence (P62483 whole entry, looked up): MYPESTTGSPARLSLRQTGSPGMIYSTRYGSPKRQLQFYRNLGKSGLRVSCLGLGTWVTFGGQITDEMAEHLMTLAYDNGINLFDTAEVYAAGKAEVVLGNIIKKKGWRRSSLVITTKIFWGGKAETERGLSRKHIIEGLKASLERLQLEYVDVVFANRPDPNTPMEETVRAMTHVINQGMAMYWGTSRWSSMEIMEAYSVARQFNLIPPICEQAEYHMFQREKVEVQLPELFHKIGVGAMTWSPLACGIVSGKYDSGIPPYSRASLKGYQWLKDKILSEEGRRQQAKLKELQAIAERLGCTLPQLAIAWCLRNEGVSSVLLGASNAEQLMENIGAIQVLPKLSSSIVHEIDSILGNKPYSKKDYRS

As for `CCC(=O)Nc1ccc(NC(=O)c2cccc(OC)c2)nc1`, the cell count in assay [1] worked out at 742. Besides, the inhibition is -7.5% (inactive) in assay [1], -92.8% (inactive) in assay [3], -60.4% (inactive) in assay [7] and -106% (inactive) in assay [8]. The inhibition of aggregation in assay [2] was -5.7% (inactive). Also, the nuclei count in assay [2] amounted to 105%; in assay [3], 160%. In assay [4], the fluorescence slope is -0.465 (inactive). Besides, the NADPH fluorescence slope in assay [5] was 1.2e-05 (inactive). For the same molecule, in assay [6], the slope was 0.00556 (inactive).

Turning to `CC(C)C(OC(=O)c1ccco1)C(=O)NCc1ccccc1` (centres undefined), in assay [1], the cell count turned out to be 489. In addition, the inhibition is 5% (inactive) in assay [1], -122% (inactive) in assay [3], 11.3% (inactive) in assay [7] and 10.5% (inactive) in assay [8]. In assay [2], the inhibition of aggregation was -10.8% (inactive). The nuclei count in assay [2] amounted to 108%; in assay [3] it was 126%. For the same molecule, the fluorescence slope in assay [4] is -0.443 (inactive). Further, the NADPH fluorescence slope in assay [5] was 2.2e-05 (inactive). Besides, in assay [6], the slope was 0.00599 (inactive).

As to `CCOC(=O)CN1CC23C=CC(O2)C(C(=O)Nc2ccc(OC)cc2OC)C3C1=O` (centres undefined), the cell count in assay [1] was found to be 563. Further, the inhibition was 8% (inactive) in assay [1], -54% (inactive) in assay [3], 8.81% (inactive) in assay [7] and 32% (inactive) in assay [8]. Besides, in assay [2], the inhibition of aggregation is 8.7% (inactive). In addition, the nuclei count in assay [2] was 81.1%; in assay [3], 116%. Besides, the fluorescence slope in assay [4] is -0.574 (inactive). The NADPH fluorescence slope in assay [5] was -1.5e-05 (inactive). In addition, in assay [6], the slope was 0.00618 (inactive).

`COc1ccc(CCNC(=O)C2(C)CCC(=O)N2Cc2ccc3c(c2)OCO3)cc1OC` (centres undefined): in assay [1], the cell count came to 822. For the same molecule, the inhibition in assay [1] was 0.6% (inactive); in assay [3] it was -37.2% (inactive); in assay [7] it was 8.58% (inactive); in assay [8], 36.6% (inactive). In addition, in assay [2], the inhibition of aggregation is 18.7% (inactive). For the same molecule, the nuclei count in assay [2] is 106%; in assay [3] it was 116%. Further, the fluorescence slope in assay [4] was -0.59 (inactive). In assay [5], the NADPH fluorescence slope was -3.7e-05 (inactive). Also, the slope in assay [6] is 0.00743 (inactive).

Turning to `Cc1ccc(C)c(-n2c(CNC(=O)c3ccco3)nnc2SCC(=O)Nc2nnc(C)s2)c1`, the cell count in assay [1] was 656. Further, the inhibition in assay [1] was -6.4% (inactive); in assay [3], 3.7% (inactive); in assay [7] it was 14.2% (inactive); in assay [8] it was 36.2% (inactive). Also, the inhibition of aggregation in assay [2] is 20.8% (inactive). In addition, the nuclei count amounted to 99.5% in assay [2] and 120% in assay [3]. In assay [4], the fluorescence slope is -0.528 (inactive). The NADPH fluorescence slope in assay [5] was -3e-05 (inactive). The slope in assay [6] was 0.0063 (inactive).

On to `CCOC(=O)CNC(=O)CSc1nnnn1-c1cc(C)ccc1C`, for which the cell count in assay [1] came out at 355. Further, the inhibition was -3.6% (inactive) in assay [1], 51.5% (inactive) in assay [3], 4.69% (inactive) in assay [7] and 10.9% (inactive) in assay [8]. In addition, in assay [2], the inhibition of aggregation was 14.6% (inactive). Further, the results for the nuclei count in assay [2] and in assay [3] were 89.4% and 82%, respectively. Besides, in assay [4], the fluorescence slope was -0.533 (inactive). In addition, in assay [5], the NADPH fluorescence slope is 3e-05 (inactive). For the same molecule, the slope in assay [6] was 0.00704 (inactive).

For the molecule `COc1ccc(NC(=O)CSc2nnc(-c3ccccc3)n2N)cc1`, in assay [1], the cell count was 438. Also, the inhibition in assay [1] is 0% (inactive); in assay [3], -13.6% (inactive); in assay [7] it was 15.8% (inactive); in assay [8], 24% (inactive). Further, the inhibition of aggregation in assay [2] was 4.9% (inactive). The nuclei count in assay [2] was determined as 103%; in assay [3] it was 114%. The fluorescence slope in assay [4] is -0.38 (inactive). For the same molecule, the NADPH fluorescence slope in assay [5] is 9.8e-06 (inactive). For the same molecule, the slope in assay [6] was 0.00577 (inactive).

Turning to `O=c1[nH]cnc2c1nc(SCc1ccccc1)n2C1OC(CO)C(O)C1O` (centres undefined), the cell count in assay [1] was 459. The inhibition is 14.3% (inactive) in assay [1], -9.9% (inactive) in assay [3], 10.8% (inactive) in assay [7] and 24% (inactive) in assay [8]. For the same molecule, the inhibition of aggregation in assay [2] is 10.4% (inactive). The nuclei count in assay [2] is 71.9%; in assay [3] it was 110%. For the same molecule, the fluorescence slope in assay [4] was -0.597 (inactive). In assay [5], the NADPH fluorescence slope is 1.2e-06 (inactive). In addition, in assay [6], the slope is 0.00624 (inactive).

For `O=C(COC(=O)CCC1CCCC1)Nc1ccc(Cl)cn1`, the cell count in assay [1] is 429. In addition, the inhibition in assay [1] was -4.8% (inactive); in assay [3] it was -27.8% (inactive); in assay [7], -6.45% (inactive); in assay [8], 3.24% (inactive). Also, the inhibition of aggregation in assay [2] was -13.9% (inactive). In addition, the results for the nuclei count in assay [2] and in assay [3] were 115% and 108%, respectively. Moreover, the fluorescence slope in assay [4] was -0.345 (inactive). The NADPH fluorescence slope in assay [5] was -5.6e-05 (inactive). For the same molecule, in assay [6], the slope was 0.00786 (inactive).

For `O=C(CSc1oc(-c2ccco2)nc1S(=O)(=O)c1ccccc1)NCC1CCCO1` (centres undefined), in assay [1], the cell count was 497. The inhibition is -13.9% (inactive) in assay [1], -95% (inactive) in assay [3], 9.95% (inactive) in assay [7] and 20.2% (inactive) in assay [8]. For the same molecule, the inhibition of aggregation in assay [2] was 7.5% (inactive). For the same molecule, the nuclei count amounted to 98.6% in assay [2] and 174% in assay [3]. For the same molecule, the fluorescence slope in assay [4] is -0.492 (inactive). For the same molecule, the NADPH fluorescence slope in assay [5] was -4.8e-05 (inactive). The slope in assay [6] is 0.00481 (inactive).

As to `Cc1cc(C(=O)NCCN2CCCCC2C)n(-c2ccccc2)n1` (centres undefined), in assay [1], the cell count was 879. The inhibition in assay [1] is 0.6% (inactive); in assay [3], -39.7% (inactive); in assay [7] it was 1.98% (inactive); in assay [8] it was 23.7% (inactive). In addition, the inhibition of aggregation in assay [2] is 11.3% (inactive). The results for the nuclei count in assay [2] and in assay [3] were 96% and 113%, respectively. For the same molecule, the fluorescence slope in assay [4] is -0.552 (inactive). Further, in assay [5], the NADPH fluorescence slope is -4.7e-05 (inactive). Further, the slope in assay [6] was 0.0056 (inactive).

Take `Cc1sc2ncn3ncnc3c2c1C`: in assay [1], the cell count is 546. Further, the inhibition in assay [1] is -10% (inactive); in assay [3], 25.3% (inactive); in assay [7], -16.9% (inactive); in assay [8] it was -56.2% (inactive). Also, in assay [2], the inhibition of aggregation was -1.7% (inactive). For the same molecule, the nuclei count in assay [2] turned out to be 41.8%; in assay [3], 102%. Also, in assay [4], the fluorescence slope was -0.617 (inactive). Further, in assay [5], the NADPH fluorescence slope was -3.8e-05 (inactive). Further, the slope in assay [6] is 0.00315 (inactive).

In the case of `CCN(CC(=O)Nc1ccc(S(N)(=O)=O)cc1)S(=O)(=O)c1cc(C)ccc1OC`, the cell count in assay [1] amounted to 432. Besides, the inhibition in assay [1] is -0.3% (inactive); in assay [3], -51.7% (inactive); in assay [7], -18.9% (inactive); in assay [8], 19.6% (inactive). Further, the inhibition of aggregation in assay [2] was -6.5% (inactive). Also, the nuclei count is 118% in assay [2] and 132% in assay [3]. In addition, the fluorescence slope in assay [4] is -0.425 (inactive). In addition, in assay [5], the NADPH fluorescence slope is -4.7e-05 (inactive). The slope in assay [6] was 0.0034 (inactive).

With `CC1CN(c2ccc(Oc3ccccc3)cc2)c2nc3c(c(=O)n(CC(N)=O)c(=O)n3C)n2C1` (centres undefined), the cell count in assay [1] came out at 706. The inhibition is -12.4% (inactive) in assay [1], -15.8% (inactive) in assay [3], 9.73% (inactive) in assay [7] and 22.4% (inactive) in assay [8]. Further, in assay [2], the inhibition of aggregation was 4.2% (inactive). Also, the figures for the nuclei count in assay [2] and in assay [3] were 106% and 93.4%, respectively. For the same molecule, the fluorescence slope in assay [4] was -0.546 (inactive). Moreover, the NADPH fluorescence slope in assay [5] was -6.5e-05 (inactive). In addition, the slope in assay [6] was 0.00659 (inactive).
